The full ranking holds about 9,900 sequences; the median of “r (bound/input frequency ratio)” is about 0.7, and the highest 2% start at about 6.5. The entries come from a sample that favours the highest values as a whole.
B1: ENSMUSG00000061578.187|Ksr2 (ssRNA)
RNA: GGGAGUUCUACAGUCCGACGAUCGCUUCGAUAUCCGCAUGCUAUUGUGCACACUCAGCACCCCAUCUUCCAAGCCUUUCUUCAUCCCCCACCUUCUUUUGGGAAGGGGUGGCACAGAGUGAAUGGGAAGGAGAGCCCUGAGGUCACUGGUCCACAUGCCCAAAGCCAUGCCCCCCAGUGAUCAGACCUGACACAAGAGGCAAAGCUGUCCCUAAGCAGAGAAUUAGCAGGGUUAGCCAGACAGCAAAAUCCAUGUAAACAUACAAAACCACCCCCCCUUUUUGAGUGGCCCUAUUGGAUGUACCUCUUGCGGUCGCACUAGUGUGGAAUUCUCGGGUGUCAAGG
B2: ENSMUSG00000029028.38|Lrrc47 (ssRNA)
RNA: GGGAGUUCUACAGUCCGACGAUCGCUUCGAUAUCCGCAUGCUAUGUGCUGUAGGUGUCUGUGUAGGUGUGGGUGUGCUGUAGGUGUCUGUGUGGGUGUGCUAGGUGUCUGUAUAGGUGUGGGUGUGCUGUAGAUGUCUGUGUAGGUAUGGGUGUGCUGUAGAUCUUUGUAGGUGUAGGUAUGCUGUAGGUAUCUGGGUGUGGGUAUGCUGUAGAUGUCUGUGUAGGUGUGGAUAUGCUGUAGGUAUCUGGGUGUGCUGUAGGUGUCUGUGUGGGUGUGGGUGUGCUGUGGGUGUCUGUGUGGGCUCUUGCGGUCGCACUAGUGUGGAAUUCUCGGGUGUCAAGG
B3: ENSMUSG00000029028.20|Lrrc47 (ssRNA)
RNA: GGGAGUUCUACAGUCCGACGAUCGCUUCGAUAUCCGCAUGCUAUGUGGGUGUGCUGUAGGUGUCUGUGUGGGUGUGGGUGUGCUGUAGGUGUCUGUGUGGGUGUGGGUGUGCUAUAGGUAUCUGUGGGUGUGCUGUAGGUGUCUGUGUGGGUGUGCUGUAGGUGUCUGUGUAGGUGUGGGUGUGCUGUAGGUGUCUGUGUGGGUGUGCUAGGUGUCUGUAUAGGUGUGGGUGUGCUGUAGAUGUCUGUGUAGGUAUGGGUGUGCUGUAGAUCUUUGUAGGUGUAGGUAUGCUGUAGGUAUCUGCUCUUGCGGUCGCACUAGUGUGGAAUUCUCGGGUGUCAAGG
B4: ENSMUSG00000029028.66|Lrrc47 (ssRNA)
RNA: GGGAGUUCUACAGUCCGACGAUCGCUUCGAUAUCCGCAUGCUAAGAUGUCUGUGUAGGUGUGGAUAUGCUGUAGGUAUCUGGGUGUGCUGUAGGUGUCUGUGUGGGUGUGGGUGUGCUGUGGGUGUCUGUGUGGGUGUGCUGUAGGUGUCUGUAGGUGUGGGUAUGCUGCAGGUGUGGGUGUGCUGUAGAUCUCUAUAGGUGUGGGUGUGCUGUAGGGGUCUGUGUGGGUAUAGGUGUGGGUGUGCUGUAGAUUCUGUGUAACUGGUUCUUUGCUGUUUCUCUGGGUGUUUUAAGGUGUCUGCCUCUUGCGGUCGCACUAGUGUGGAAUUCUCGGGUGUCAAGG
B5: ENSMUSG00000029028.68|Lrrc47 (ssRNA)
RNA: GGGAGUUCUACAGUCCGACGAUCGCUUCGAUAUCCGCAUGCUAAGGUGUGGAUAUGCUGUAGGUAUCUGGGUGUGCUGUAGGUGUCUGUGUGGGUGUGGGUGUGCUGUGGGUGUCUGUGUGGGUGUGCUGUAGGUGUCUGUAGGUGUGGGUAUGCUGCAGGUGUGGGUGUGCUGUAGAUCUCUAUAGGUGUGGGUGUGCUGUAGGGGUCUGUGUGGGUAUAGGUGUGGGUGUGCUGUAGAUUCUGUGUAACUGGUUCUUUGCUGUUUCUCUGGGUGUUUUAAGGUGUCUGCUUUUGUCCAGGUCUCUUGCGGUCGCACUAGUGUGGAAUUCUCGGGUGUCAAGG
B6: ENSMUSG00000029028.21|Lrrc47 (ssRNA)
RNA: GGGAGUUCUACAGUCCGACGAUCGCUUCGAUAUCCGCAUGCUAUGUGCUGUAGGUGUCUGUGUGGGUGUGGGUGUGCUGUAGGUGUCUGUGUGGGUGUGGGUGUGCUAUAGGUAUCUGUGGGUGUGCUGUAGGUGUCUGUGUGGGUGUGCUGUAGGUGUCUGUGUAGGUGUGGGUGUGCUGUAGGUGUCUGUGUGGGUGUGCUAGGUGUCUGUAUAGGUGUGGGUGUGCUGUAGAUGUCUGUGUAGGUAUGGGUGUGCUGUAGAUCUUUGUAGGUGUAGGUAUGCUGUAGGUAUCUGGGUGUGCUCUUGCGGUCGCACUAGUGUGGAAUUCUCGGGUGUCAAGG
B7: ENSMUSG00000029028.19|Lrrc47 (ssRNA)
RNA: GGGAGUUCUACAGUCCGACGAUCGCUUCGAUAUCCGCAUGCUAUGUAGGUGUGGGUGUGCUGUAGGUGUCUGUGUGGGUGUGGGUGUGCUGUAGGUGUCUGUGUGGGUGUGGGUGUGCUAUAGGUAUCUGUGGGUGUGCUGUAGGUGUCUGUGUGGGUGUGCUGUAGGUGUCUGUGUAGGUGUGGGUGUGCUGUAGGUGUCUGUGUGGGUGUGCUAGGUGUCUGUAUAGGUGUGGGUGUGCUGUAGAUGUCUGUGUAGGUAUGGGUGUGCUGUAGAUCUUUGUAGGUGUAGGUAUGCUGUAGGCUCUUGCGGUCGCACUAGUGUGGAAUUCUCGGGUGUCAAGG
B8: ENSMUSG00000029028.44|Lrrc47 (ssRNA)
RNA: GGGAGUUCUACAGUCCGACGAUCGCUUCGAUAUCCGCAUGCUAUAGGUGUCUGUGUGGGUGUGCUAGGUGUCUGUAUAGGUGUGGGUGUGCUGUAGAUGUCUGUGUAGGUAUGGGUGUGCUGUAGAUCUUUGUAGGUGUAGGUAUGCUGUAGGUAUCUGGGUGUGGGUAUGCUGUAGAUGUCUGUGUAGGUGUGGAUAUGCUGUAGGUAUCUGGGUGUGCUGUAGGUGUCUGUGUGGGUGUGGGUGUGCUGUGGGUGUCUGUGUGGGUGUGCUGUAGGUGUCUGUAGGUGUGGGUAUGCUGCACUCUUGCGGUCGCACUAGUGUGGAAUUCUCGGGUGUCAAGG
B9: ENSMUSG00000029028.67|Lrrc47 (ssRNA)
RNA: GGGAGUUCUACAGUCCGACGAUCGCUUCGAUAUCCGCAUGCUACUGUGUAGGUGUGGAUAUGCUGUAGGUAUCUGGGUGUGCUGUAGGUGUCUGUGUGGGUGUGGGUGUGCUGUGGGUGUCUGUGUGGGUGUGCUGUAGGUGUCUGUAGGUGUGGGUAUGCUGCAGGUGUGGGUGUGCUGUAGAUCUCUAUAGGUGUGGGUGUGCUGUAGGGGUCUGUGUGGGUAUAGGUGUGGGUGUGCUGUAGAUUCUGUGUAACUGGUUCUUUGCUGUUUCUCUGGGUGUUUUAAGGUGUCUGCUUUUGUCUCUUGCGGUCGCACUAGUGUGGAAUUCUCGGGUGUCAAGG
B10: ENSMUSG00000029028.28|Lrrc47 (ssRNA)
RNA: GGGAGUUCUACAGUCCGACGAUCGCUUCGAUAUCCGCAUGCUAUCUGUGUGGGUGUGGGUGUGCUAUAGGUAUCUGUGGGUGUGCUGUAGGUGUCUGUGUGGGUGUGCUGUAGGUGUCUGUGUAGGUGUGGGUGUGCUGUAGGUGUCUGUGUGGGUGUGCUAGGUGUCUGUAUAGGUGUGGGUGUGCUGUAGAUGUCUGUGUAGGUAUGGGUGUGCUGUAGAUCUUUGUAGGUGUAGGUAUGCUGUAGGUAUCUGGGUGUGGGUAUGCUGUAGAUGUCUGUGUAGGUGUGGAUAUGCUGUAGGCUCUUGCGGUCGCACUAGUGUGGAAUUCUCGGGUGUCAAGG

Biological target: TDP-43 (Homo sapiens, UniProt Q13148 1-414)
Sequence (Q13148 whole entry): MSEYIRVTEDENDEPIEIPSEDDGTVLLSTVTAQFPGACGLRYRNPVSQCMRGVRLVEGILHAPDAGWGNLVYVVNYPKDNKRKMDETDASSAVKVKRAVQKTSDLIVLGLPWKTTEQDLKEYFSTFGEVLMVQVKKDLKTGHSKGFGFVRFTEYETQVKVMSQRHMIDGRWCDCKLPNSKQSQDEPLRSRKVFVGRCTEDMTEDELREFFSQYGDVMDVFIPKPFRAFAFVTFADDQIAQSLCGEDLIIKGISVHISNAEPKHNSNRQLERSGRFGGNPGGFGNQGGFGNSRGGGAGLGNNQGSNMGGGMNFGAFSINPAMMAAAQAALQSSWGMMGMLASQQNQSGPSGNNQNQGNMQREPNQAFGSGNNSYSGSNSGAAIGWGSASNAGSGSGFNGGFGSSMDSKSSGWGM
Assay: RNA Bind-n-Seq with designed 260-mer pool; 25 mM Tris-HCl, 150 mM KCl, 3 mM MgCl2, BSA (printed 500 mg/mL), 20 units/mL SUPERase IN; pH not stated; 500 nM RNA pool, 1 h, 4 C; TDP-43 5, 50, 500 nM; high values mean tight binding
Details: protein: recombinant; tags: SBP (GST cleaved off with PreScission; pGEX-GST-SBP)
Summary of the method: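 In 25 mM Tris-HCl, 150 mM KCl, 3 mM MgCl2, BSA and SUPERase IN, 500 nM of an in vitro-transcribed 260-nt 3′ UTR oligo pool was incubated for 1 h at 4 °C with SBP-tagged TDP-43 (5, 50 or 500 nM) captured on streptavidin beads. RNA remaining after washes was biotin-eluted, reverse transcribed, PCR-amplified and sequenced. Binding, R, is the bound-sample abundance of each oligo, normalized to mapped reads, divided by its abundance in input. Each duplicate used a separate, independent protein batch.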

Binder	binding signal
B1	0.56 R (bound/input frequency ratio)
B2	5.89 R (bound/input frequency ratio)
B3	5.01 R (bound/input frequency ratio)
B4	4.75 R (bound/input frequency ratio)
B5	7.46 R (bound/input frequency ratio)
B6	5.32 R (bound/input frequency ratio)
B7	6.81 R (bound/input frequency ratio)
B8	6.44 R (bound/input frequency ratio)
B9	6.13 R (bound/input frequency ratio)
B10	6.68 R (bound/input frequency ratio)

Reference: PMC12864922, “TDP-43 directly inhibits mRNA accumulation in neurites through modulation of mRNA stability”
